According to PubChem BioAssay AID2156 (Johns Hopkins Ion Channel Center, 2009):
Hit rate of the full screen: of about 310,000 compounds, about 3,400 (1.1%) were called active.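 How the source made its calls: active means fluorescence ratio B-score at most minus 3 library SDs, with starting brightness B-score within 2 library SDs (cut at about -5.5 in these data); inactive means the rest, inconclusive results apart.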 The sample as a whole holds a higher share of actives than the screen did.

Target: Potassium voltage-gated channel subfamily KQT member 2 (Rattus norvegicus) (UniProt O88943)
Sequence (O88943 whole entry, looked up): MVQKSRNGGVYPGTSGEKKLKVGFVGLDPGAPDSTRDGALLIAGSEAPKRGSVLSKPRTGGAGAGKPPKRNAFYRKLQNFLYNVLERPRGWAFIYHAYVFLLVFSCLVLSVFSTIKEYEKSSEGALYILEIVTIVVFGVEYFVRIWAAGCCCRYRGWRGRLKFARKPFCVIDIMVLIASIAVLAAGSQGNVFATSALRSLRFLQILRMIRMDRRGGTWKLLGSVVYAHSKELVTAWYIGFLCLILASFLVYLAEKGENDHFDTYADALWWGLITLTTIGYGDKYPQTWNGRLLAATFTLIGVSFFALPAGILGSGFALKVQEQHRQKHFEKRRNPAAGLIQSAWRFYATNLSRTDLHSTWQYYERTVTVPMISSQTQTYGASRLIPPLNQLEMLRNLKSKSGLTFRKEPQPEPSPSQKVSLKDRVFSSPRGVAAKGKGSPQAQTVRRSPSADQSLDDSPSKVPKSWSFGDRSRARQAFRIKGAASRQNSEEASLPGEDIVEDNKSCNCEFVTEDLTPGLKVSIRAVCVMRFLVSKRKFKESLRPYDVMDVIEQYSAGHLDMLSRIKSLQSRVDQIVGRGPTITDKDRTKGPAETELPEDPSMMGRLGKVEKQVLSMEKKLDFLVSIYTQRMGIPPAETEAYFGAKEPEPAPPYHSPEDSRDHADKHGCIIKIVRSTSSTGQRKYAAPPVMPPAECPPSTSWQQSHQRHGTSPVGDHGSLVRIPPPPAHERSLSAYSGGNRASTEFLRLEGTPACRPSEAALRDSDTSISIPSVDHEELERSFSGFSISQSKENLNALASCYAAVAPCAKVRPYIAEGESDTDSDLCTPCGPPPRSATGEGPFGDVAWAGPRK
Assay: KCNQ2 channel blockers in CHO-K1 cells – cell-based, FluxOR thallium flux, B-score, primary screen (AID 2156)
Conditions: 20 min, at 10 µM; stronger effect = lower value

B-score, inactive:
CC1=NNC(=O)C1Cc1c(Cl)cccc1Cl (stereo not given), O=C1c2oc3ccccc3c(=O)c2C(c2cccc(O)c2)N1c1ccccn1 (stereo not given) -0.06, O=C(Nc1ccon1)c1sc2ccccc2c1Cl -0.39, CSc1ccc(/C=C2\NC(=O)NC2=O)cc1, CC(=O)N1CCN(C(=O)c2cc(-c3ccc(C)o3)nc3ccccc23)CC1, Cc1ccc(CSCC(=O)N(C)CC(=O)Nc2ccc(C)cc2)cc1, C=CCCN(Cc1ccccc1)S(=O)(=O)c1ccccc1Br, C=CCOC(=O)C1=C(C)OC(N)=C(C#N)C1c1ccc(F)cc1 (stereo not given), CCN(CC)S(=O)(=O)c1ccc(N2CCOCC2)c(C(=O)O)c1, COc1ccc(C(CNC(=O)COc2ccccc2OC)N2CCCCC2)cc1 (stereo not given), O=C(Cc1cccc2ccccc12)NCCC1=CCCCC1 -0.18, COc1ccc(NS(=O)(=O)c2ccc(C)c(C(=O)N(C)Cc3ccc(OC)cc3OC)c2)cc1, Cc1cc(CNC(=O)c2cccc([N+](=O)[O-])c2)c2ccccc2n1, CC(OC(=O)CNC(=O)c1cccc(F)c1)C(=O)NC1CCCCC1C (stereo not given), COc1ccc(CCNC(=O)C(=O)NCC2CCCN2S(=O)(=O)c2cccs2)cc1OC (stereo not given), CC1CN(c2nc(Nc3ccccc3)nc(N)c2[N+](=O)[O-])CC(C)O1 (stereo not given) -0.73, CCN(CC)c1ccc(NC(=O)c2ccc(=O)[nH]c2)cc1S(=O)(=O)Nc1ccc(OC)cc1 -0.01, CCCCn1c(N)c(N(CC(C)C)C(=O)c2cccc(S(=O)(=O)N3CC(C)OC(C)C3)c2)c(=O)[nH]c1=O (stereo not given), COc1ccc(CCNC(=S)N2CCN(S(=O)(=O)c3ccc(F)cc3)CC2)cc1 -0.54, COc1ccc(C(=O)CN2C(=O)NC3(CCc4ccccc43)C2=O)c(OC)c1 (stereo not given), CCCc1nc(SCC(=O)Nc2ccc(S(=O)(=O)N(C)C)cc2)c2ccccc2n1, CCOc1cc(/C=N/NC(=O)c2cccc(S(=O)(=O)N3CCOCC3)c2)ccc1OCC(=O)N(C)C -0.36, Cc1cccc(N=C2SC(C)CN2C(=O)CN2C(=O)NC3(CCCC3)C2=O)c1 (stereo not given) -1.04, CN(C1CCS(=O)(=O)C1)S(=O)(=O)c1ccc2ccccc2c1 (stereo not given) -0.6, O=C(CCC1CCCCC1)Nc1cc(C(F)(F)F)ccc1N1CCOCC1 -0.87, COc1cccc(N2CC(C(=O)NCc3n[nH]c(=O)c4ccccc34)CC2=O)c1 (stereo not given), O=C(COC(=O)c1ncc(Cl)c(Cl)c1Cl)NCc1cccs1 -2.02, COc1ccc(-c2cnc(SCCNC(=O)c3ccc4c(c3)OCO4)[nH]2)cc1, CCOc1ncccc1C(=O)NNC(=O)c1cccc(S(=O)(=O)Nc2ccccc2OC)c1, COc1ccccc1CNC(=O)COn1nnc2ccc(S(=O)(=O)N3CCOCC3)cc21, Cc1csc(=O)n1CC(=O)OCC(=O)N(CC(C)C)c1c(N)n(Cc2ccccc2)c(=O)[nH]c1=O, CCC[C@@H]1C[C@@]1(CCC)[C@@H](NC(=O)c1ccccc1)c1ccc(C(=O)OC)cc1 -5.11, Cc1ccc(-c2nn(-c3ccc(F)cc3)cc2C(=O)NCC(c2cccs2)N2CCOCC2)cc1 (stereo not given) -1.75, COc1ccc(F)cc1S(=O)(=O)NCC(c1ccc2c(c1)OCO2)N1CCN(C)CC1 (stereo not given) -0.58, CC(=O)N1CCN(C(=O)c2cc(-c3ccc(Cl)s3)nc3ccccc23)CC1, O=C1OC(c2ccc(Cl)cc2)=N/C1=C\c1cccnc1 -0.06, C=CCn1c(C2CC(=O)N(c3ccc(C)cc3)C2)nc2ccccc21 (stereo not given), O=C(NCc1ccccn1)Nc1ccc(Cl)cc1, Cc1cc(OCCCN2CCN(Cc3ccccc3)CC2)ccc1[N+](=O)[O-], O=C(O)c1ccccc1C(=O)Nc1ccccc1[N+](=O)[O-] -1, COc1cccc(-c2nc(S(=O)(=O)c3ccccc3)c(N3CCOCC3)o2)c1, Cc1ccc(S(=O)(=O)N(C)C)cc1NC(=O)COC(=O)c1c(C)noc1C -0.34, O=C(COC(=O)c1ccccc1Br)Nc1nnc(-c2ccccc2)o1 -0.06, c1cnc(N2CCN(c3ccc4ccccc4n3)CC2)nc1 -0.22, CCOC(=O)C1CCN(C(=O)Nc2cccc(OC)c2)CC1 -0.14, Cc1ccc(S(=O)(=O)N(C)C)cc1NC(=O)COC(=O)/C=C/c1cccs1, O=C1[C@H]2[C@@H](c3ccc(F)cc3)N3C(=O)N(c4ccc(C(F)(F)F)cc4)C(=O)[C@@]3(Cc3ccccc3)[C@H]2C(=O)N1C1CCCCC1 -0.02

B-score, active:
Cc1ccccc1OCC(=O)NCC(=O)OCC(=O)c1ccc2ccccc2c1 -5.95, O=C(Nc1cccc(F)c1)NC1CCCc2ccccc21 (stereo not given) -5.61, CC(NC(=S)NNS(=O)(=O)c1ccc(C(C)(C)C)cc1)c1ccccc1 (stereo not given) -10.4, COc1ccc(Cl)cc1NC(=O)CN(C)Cc1ccc(OC)c(OC)c1 -7.16, CC(=O)n1cc([C@@H]2C=C(C(=O)N3CCN(Cc4ccc5c(c4)OCO5)CC3)O[C@H](OCc3ccc(CO)cc3)C2)c2ccccc21 -6.49, Cc1ccccc1NC(=O)CNc1ccccc1N1CCCCC1 -5.56, CCOC(=O)N1CCC(N(CCOC)C(=O)Nc2ccc(C)c(C)c2)CC1 -7.75, COc1ccc(-c2[nH]nc(-c3ccccc3)c2-c2nc3ccccc3[nH]2)cc1 -7.31, Cc1cccc(-n2cc(CN3CCN(C(=O)c4ncn[nH]4)CC3)c(-c3cccc(F)c3)n2)c1 -8.35, C[C@H](NC(=O)c1ccccc1Cl)C(=O)OCCOc1cccc(Cl)c1 -6.72, C=CCOC(=O)C1=C(C)NC(SCC(=O)OCC)=C(C#N)C1c1ccc(C)cc1 (stereo not given) -6.37, Cn1c2ccccc2c2c(C(=O)N3CCN(c4ccc(F)cc4)CC3)cn(C3CCCC3)c(=O)c21 -5.96, O=C(Cc1ccccc1)n1nc(-c2ccccc2)nc1NCc1ccco1 -5.57
